Shown is part of a subset that was picked to be rich in hits.
14-3-3g Raf: alters human 14-3-3 gamma binding to Raf peptide; hit rate 0.19% among 160,000; FP, 14-3-3gamma / TMR-pS259-Raf peptide binding; P61981; inhibition, % at 40 µM; in the data active = inhibition above about 30%
Target sequence (P61981 whole entry, looked up): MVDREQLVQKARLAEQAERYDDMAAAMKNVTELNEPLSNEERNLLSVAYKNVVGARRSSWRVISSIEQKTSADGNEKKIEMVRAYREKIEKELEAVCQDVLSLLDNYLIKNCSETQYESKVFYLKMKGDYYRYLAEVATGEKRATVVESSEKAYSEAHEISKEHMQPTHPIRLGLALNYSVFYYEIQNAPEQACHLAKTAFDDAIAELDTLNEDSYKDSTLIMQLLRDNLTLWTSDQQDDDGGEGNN
Hits are given with their value.

`Cc1cc(Cl)ccc1NC(=O)CCCn1c2ccccc2c(=O)c2ccccc21` gave 14-3-3g Raf inactive.
Screening CCC(=O)N1CCc2cc(Br)cc(S(=O)(=O)N3CCOCC3)c21 returned 14-3-3g Raf inactive.
For CS(=O)(=O)Nc1ccc(C2=NN(S(C)(=O)=O)C(c3ccccc3F)C2)cc1 (stereo unspecified) the results were 14-3-3g Raf inactive.
Cc1ccc(C2OC3(C(=O)c4ccccc4C3=O)C3C(=O)N(c4ccccc4F)C(=O)C23)cc1 (stereo unspecified) was read as 14-3-3g Raf inactive.
Screening COc1ccc(N=Cc2cc(Cl)cc([N+](=O)[O-])c2O)cc1Cl returned 14-3-3g Raf inactive.
`C=CCSc1nnc2c(n1)OC(c1ccc([N+](=O)[O-])cc1)Nc1ccccc1-2` (stereo unspecified) gave 14-3-3g Raf inactive.
`CC1=C(C(=O)OCCc2ccccc2)C(c2cc([N+](=O)[O-])ccc2Cl)C2=C(CCCC2=O)N1` (stereo unspecified) gave 14-3-3g Raf inactive.
`CSc1ccc(-c2nc3ncccn3c2Nc2ccccc2C)cc1` gave 14-3-3g Raf inactive.
O=C1c2cccc3c(Nc4ccccc4)ccc(c23)C(=O)N1c1ccccc1 was read as 14-3-3g Raf inactive.
For CC(=O)Nc1ccc(S(=O)(=O)N2CCCCC2c2cccnc2)cc1 (stereo unspecified) the results were 14-3-3g Raf inactive.
Cc1ccc(N2N=C(c3ccccc3)CC2c2ccccc2)cc1 (stereo unspecified) was read as 14-3-3g Raf inactive.
For Cc1nc([N+](=O)[O-])cn1CC(=O)NCCO the results were 14-3-3g Raf inactive.
Screening O=C(C[n+]1cccc(Br)c1)c1ccccc1 returned 14-3-3g Raf inactive.
`CCOC(=O)C1=C(CSc2nc(-c3ccncc3)ccc2C#N)OC(N)=C(C#N)C1c1cccnc1` (stereo unspecified) gave 14-3-3g Raf inactive.
CCC1=C(C)C(c2ccccc2)NC(=S)N1 (stereo unspecified) was read as 14-3-3g Raf inactive.
`Cc1nc2ccccc2c(C(=O)O)c1C(=O)O` gave 14-3-3g Raf inactive.
For O=C(Nc1cccc(OC(=O)c2cc(S(=O)(=O)N3CCOCC3)ccc2Cl)c1)c1ccccc1 the results were 14-3-3g Raf inactive.
`Nc1c(C(=O)c2ccccc2)sc2nc(-c3ccccc3)cc(C(F)(F)F)c12` gave 14-3-3g Raf 60.
Screening CC(C(=O)NC1CCCCC1)N1C(=O)c2ccccc2C1=O (stereo unspecified) returned 14-3-3g Raf inactive.
For Cn1c(=O)c(NC2CCCCC2)c2c3c(cccc31)C(=O)c1ccccc1-2 the results were 14-3-3g Raf 32.
Screening COC(=O)C1=CN(Cc2ccc(OC)cc2)C=C(C(=O)OC)C1c1ccccc1Br returned 14-3-3g Raf inactive.
For CCCOc1ccc(/C(O)=C2/C(=O)C(=O)N(CCN(C)C)C2c2ccc(O)c(OC)c2)cc1 (stereo unspecified) the results were 14-3-3g Raf inactive.
Cc1[nH]c(=O)[nH]c(=O)c1NCCO was read as 14-3-3g Raf inactive.
For CSc1nnc2c(n1)OC(c1ccc(OCc3ccccc3)cc1)Nc1ccccc1-2 (stereo unspecified) the results were 14-3-3g Raf 32.6.
CC(=O)N1c2ccc(S(=O)(=O)CCC(=O)Nc3ccc(C)c(C)c3)cc2CC1C (stereo unspecified) was read as 14-3-3g Raf inactive.
`O=C(CSc1nnc(-c2cccc(Br)c2)n1-c1ccccc1)Nc1ccccc1F` gave 14-3-3g Raf inactive.
Screening O=C1c2ccc(Oc3cccc([N+](=O)[O-])c3)cc2C(=O)N1c1cc([N+](=O)[O-])ccc1O returned 14-3-3g Raf inactive.
`O=C(Oc1ccc(OC(=O)c2cccnc2)cc1)c1cccnc1` gave 14-3-3g Raf inactive.
`O=C1c2ccc3c4c(ccc(c24)C(=O)N1c1ccccc1)N(c1ccccc1)C3=O` gave 14-3-3g Raf inactive.
For CCN(CC)c1ccc(N=C2C(=O)Nc3ccccc32)cc1 the results were 14-3-3g Raf inactive.
O=C(COc1ccc2c(c1)C(=O)CC1(CCCCC1)O2)NCc1ccccn1 was read as 14-3-3g Raf inactive.
Screening O=C(O)c1cccnc1SC1CC(=O)N(c2ccc3c(c2)OCO3)C1=O (stereo unspecified) returned 14-3-3g Raf inactive.
For Cc1ccc(-c2nc3cnccn3c2Nc2ccccc2)cc1 the results were 14-3-3g Raf inactive.
`COC(=O)Cc1nc(Nc2cccc(Cl)c2)c2c(C)c(C)sc2n1` gave 14-3-3g Raf inactive.
`COc1ccccc1CNS(=O)(=O)c1ccc(F)c(C(=O)Nc2ccccc2OC)c1` gave 14-3-3g Raf inactive.
For Cc1ccc(C(=O)NCCNC(=O)c2ccncc2)cc1 the results were 14-3-3g Raf inactive.
CCc1ccc(C2CC(c3ccc(OC)c(OC)c3)=NN2C(C)=O)cc1 (stereo unspecified) was read as 14-3-3g Raf inactive.
CCOC(=O)C(Cc1ccccc1)C(=O)NCc1ccc(Cl)cc1 (stereo unspecified) was read as 14-3-3g Raf inactive.
`Cn1nccc1C(=O)NCCN1C(=O)OC2(CCCCC2)C1(C)O` (stereo unspecified) gave 14-3-3g Raf inactive.
`CC(=O)N1c2ccc(S(=O)(=O)CCC(=O)Nc3cc(C)ccc3C)cc2CC1C` (stereo unspecified) gave 14-3-3g Raf 34.
O=c1c2sc3ccc([N+](=O)[O-])cc3c2[nH]c(=S)n1C1CCCCC1 was read as 14-3-3g Raf inactive.
`Cc1ccc(NC(=O)CSC2=NN3CCCC(=O)N=C3S2)cc1` gave 14-3-3g Raf inactive.
CCc1ccc(S(=O)(=O)N=C2C=C(Nc3ccc(C(=O)OC)cc3)C(=O)c3ccccc32)cc1 was read as 14-3-3g Raf 32.5.
`Cc1ccc(CSc2nnc3c(n2)OC(c2ccc(C(=O)O)cc2)Nc2ccccc2-3)cc1` (stereo unspecified) gave 14-3-3g Raf inactive.
For CCOc1ccc(-c2n[nH]c3c2C(c2ccccc2)N(c2ccc(Br)cc2)C3=O)cc1 (stereo unspecified) the results were 14-3-3g Raf 134.1.
`COc1ccc(C)cc1NC(=O)CCN1CCCC1` gave 14-3-3g Raf inactive.
`O=C(O)CCCN1C(=O)c2cccc3c(O)ccc(c23)C1=O` gave 14-3-3g Raf 137.5.
Screening O=C1c2ccccc2C(=O)c2c1ccc1c(=O)o[nH]c21 returned 14-3-3g Raf 73.
`CN(C(=O)c1ccc2c(c1N)C(=O)c1ccccc1C2=O)c1ccccc1` gave 14-3-3g Raf 132.1.
`CNc1ccc(OC)c2c1C(=O)c1ccccc1C2=O` gave 14-3-3g Raf inactive.
For O=C(Nc1ccc(-c2ccc(NC(=O)c3ccc(F)cc3[N+](=O)[O-])cc2)cc1)c1ccc(F)cc1[N+](=O)[O-] the results were 14-3-3g Raf inactive.
Screening CC(C)N=c1cc2n(-c3ccc(Cl)cc3)c3ccccc3nc-2cc1Nc1ccc(Cl)cc1 returned 14-3-3g Raf 97.
O=C1CC(NCCc2c[nH]c3ccccc23)C(=O)N1c1ccc(-c2nc3ccccc3o2)cc1 (stereo unspecified) was read as 14-3-3g Raf inactive.
Cc1ccc(N(C)S(=O)(=O)c2ccc3[nH]cc(C(=O)NCc4ccccn4)c(=O)c3c2)cc1C was read as 14-3-3g Raf inactive.
`O=C(NCc1ccccn1)c1ccc(CS(=O)(=O)Cc2ccc(Cl)cc2)o1` gave 14-3-3g Raf inactive.
Screening O=S1(=O)c2ccccc2NC(c2ccccc2OCc2ccccc2)N1Cc1ccccc1 (stereo unspecified) returned 14-3-3g Raf inactive.
CSc1nnc2c(n1)OC(c1ccc(C)cc1)Nc1ccccc1-2 (stereo unspecified) was read as 14-3-3g Raf inactive.
Cc1cc(=O)oc(C)c1C(=O)NCc1ccccc1Cl was read as 14-3-3g Raf inactive.

From PubChem BioAssay
